The full list was thinned out, with hits kept by preference.
Dicer processing – inhibitors of human Dicer processing of pre-microRNA | hit rate 6% among 47,000 | Q9UPY3 | z-score at 25 µM | cat-ELCCA pre-miR-21 Dicer processing, chemiluminescence; hits give high values; in the data active = z-score above about 3, passing the limit was not always enough;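 note: plate controls were vehicle for no effect and no enzyme for full effect; higher signal means more uncleaved substrate so more Dicer inhibition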
The depositor's hits bear a star.

SMILES | Dicer processing
Clc1ccc(CN2CCN(Cc3ccccc3Cl)CC2)cc1 | 1.3
CC1(C)SCN2C(=S)N(c3ccc([N+](=O)[O-])cc3)C(=O)C21 (centres undefined) | -1.5
O=S(=O)(c1ccc(Cl)cc1Cl)N1CCCC1c1cccnc1 (centres undefined) | -0.7
CSc1ccc(CN2CCN(Cc3ccc(F)cc3)CC2)cc1 | 2.4
C=CCSc1nnc(OC(=O)N(C)C)n1-c1cccc(C(F)(F)F)c1 | 0.96
Cc1cc(=O)oc2cc(OC(=O)N(C)C)c(Cl)cc12 | 3.6*
CCOC(=O)C1=C(N)Oc2c(c(=O)oc3ccccc23)C1c1ccc(OC)cc1 (centres undefined) | 3*
c1ccc(CN2CCN(C3CCCCC3)CC2)cc1 | 3.1*
COc1cccc(-n2c(/C=C/c3ccc([N+](=O)[O-])o3)nc3ccccc3c2=O)c1 | 1.7
CC1(C)CN=C(NCc2ccccn2)S1 | 4*
CCNCC(O)c1ccc([N+](=O)[O-])cc1 (centres undefined) | 0.31
CCOc1cc(C(F)(F)F)cnc1/C(N)=N/OC(=O)NC | -0.51
Cc1ccc2nc(C(F)(F)F)n(-c3ccc(Cl)cc3)c(=O)c2c1 | 1.8
COc1cccc(CNC2CN3CCC2CC3)c1OC (centres undefined) | -1.2
COCc1cc(OC(=O)N(C)C)nc(-c2cccc(C)c2)n1 | 0.37
CCN1CCN(c2ncnc3nc[nH]c23)CC1 | 0.02
O=C(c1ccco1)c1cn(Cc2ccc(Br)cc2)c2ccccc12 | -0.67
Cc1cc(NC(=O)C(Cl)(Cl)Cl)ccc1Br | 1
COc1ccccc1CCNCc1ccc2c(c1)OCO2 | 3.3*
CN1CCc2cc(O)cc3c2[C@H]1Cc1ccc(O)c(O)c1-3 | -0.43
COc1ccc(/C=C/[N+](=O)[O-])c(OC)c1 | -0.45
Cc1ccc2[nH]c(=S)n(-c3ccc(Br)c(C)c3)c(=O)c2c1 | 1.7
O=C(NC(=S)Nc1ccccc1OC(F)(F)F)Oc1ccccc1 | -4.5
CC12CCC3C(CC4OCC35CCC(O)C[C@]45Br)C1CCC2OC(=O)c1ccccc1 (some centres undefined) | -1.1
CSc1ccc(CN2CCN(Cc3ccc(Cl)cc3)CC2)cc1 | 0.08
SMILES | Dicer processing
CNC(=O)Oc1cccc2cccnc12 | 0.15
CCCC(C)C1(CC)C(=O)NC(=O)NC1=O (centres undefined) | 3.7*
COc1cccc(-n2c(/C=C/c3c[nH]c4ccccc34)nc3ccccc3c2=O)c1 | 3.4*
CC12CN3CC(C)(CN(C1)C3c1cccnc1)C2=O (centres undefined) | -0.99
CCC1(C(=O)c2ccc(C)cc2)C2c3cc(Br)ccc3OC(=O)C21C(=O)OC (centres undefined) | 0.29
COc1ccc2c(CCN)c[nH]c2c1 | -0.58
COc1ccccc1N1CCN(Cc2ccccc2F)CC1 | -1.6
COc1cc(C2NN=C3C4CCN(CC4)C32)cc(OC)c1OC (centres undefined) | -0.41
CC(=O)CC(c1ccc([N+](=O)[O-])cc1)c1c(OC(C)=O)c2ccccc2oc1=O (centres undefined) | -0.15
CCc1ccc(CNCCc2c[nH]c3ccccc23)cc1 | -0.52
CC1CC(O)(c2ccccc2)C(C)CN1C (centres undefined) | 3.6*
NCCc1ccc(O)cc1 | -1.2
CN(C)C(=O)Oc1ccc(Br)cc1C(=O)Nc1ccc(F)cc1 | 4.4*
O=c1c2ccccc2nc(/C=C/c2ccc([N+](=O)[O-])o2)n1-c1ccc(O)cc1 | 0.79
CCOc1ccc(Br)cc1/C=C(\C)[N+](=O)[O-] | -1
CC12CCC3C4CCC(=O)C=C4CCC3C1CC[C@]2(C)O (some centres undefined) | -0.7
CC(=O)OC1CCC2(C)C3CCC4(C)C(OC(C)=O)CCC4C3CC(O)[C@@]2(O)C1 (some centres undefined) | 0.87
COc1ccccc1C1CCN(c2ccc([N+](=O)[O-])c(C(F)(F)F)c2)CC1 | 0.23
Cn1cncc1C(O)c1ccccc1 (centres undefined) | 0.37
O=C(CNC1CCCCC1)c1ccc(O)c(O)c1 | 10*
Cc1cc(OC(=O)N(C)C)nc(SCc2c(F)cccc2Cl)n1 | 0.04
COCc1cc(OC(=O)N(C)C)nc(Cc2c(Cl)cccc2Cl)n1 | 0.6
CC1(C)CN=C(Nc2ccccc2)S1 | 3*
Cc1cc(CN(C)C)c(OC(=O)N(C)C)cc1C | 0.46
OCC12COC3c4ccccc4C(OC1)N32 (centres undefined) | 5.6*
SMILES | Dicer processing
Cc1cc(NC(=O)Oc2ccccc2)no1 | 0.81
OC(CN1CC=C(c2ccccc2)CC1)C(F)(F)F (centres undefined) | 1.1
Cc1nc2ccccc2c(=O)n1-c1ccccc1 | -1.2
O=C(COc1ccc(Cl)cc1)OCc1csc2c1C1CCN2CC1 | 1.2
COCCCn1c(OC(=O)N(C)C)c(C)c(C)nc1=S | -0.8
O=C1CSC(c2ccc3c(c2)OCO3)c2c(n(C3CCCCC3)[nH]c2=O)N1 (centres undefined) | -0.81
C[C@@]12C[C@H](O)CCN1CCc1ccccc12 | 0.35
Clc1ccccc1CC1=NCCN1 | 1.1
O=C1C2CCN(CC2)C1CSc1ccc(Cl)cc1 (centres undefined) | -0.31
CCCCCOc1ccc(C2SCC(=O)Nc3c2c(=O)[nH]n3C(C)C)cc1 (centres undefined) | -0.28
Clc1cccc(CN2CCN(Cc3cccc(Br)c3)CC2)c1 | 1.3
COCc1cc(OC(=O)N(C)C)nc(-c2cc(Cl)cc(Cl)c2)n1 | -0.35
c1ccc(CNCCc2c[nH]c3ccccc23)cc1 | 3.2*
Cc1ccc(-n2c(SCC(C)C)nc3cccc(F)c3c2=O)cc1C | -0.21
ON=C1CC2CCCC(C1)N2Cc1cccs1 | -0.04
CCCCCCn1c2ccc(C(=O)O)cc2c2cc(C(=O)O)ccc21 | 0.95
CNc1ccc(Br)cc1C(=O)c1ccc(Cl)cc1 | -2.1
CC1(C)CC(n2[nH]c(=O)c3c2NC(=O)CSC3c2ccc(Cl)cc2)CCO1 (centres undefined) | 0.28
CC1(C)CSC(Nc2ccccc2F)=N1 | 0.9
C#CCSc1nc2ccccc2c(=O)n1-c1ccccc1OC | 0.57
CC(C)C1(C)N=C(c2ncccc2C(=O)O)NC1=O (centres undefined) | 3.2*
COc1ccc(Oc2c(C)oc3cc(OC(=O)N(C)C)ccc3c2=O)cc1 | 0.84
O=S(=O)(c1ccc(O)cc1)c1ccc(O)cc1 | 3.5*
O=C1C(=Cc2cccc3ccccc23)N2CCC1CC2 | 1.6
Cc1cccc(C)c1NC1=NC(C)(C)CS1 | -4.6
SMILES | Dicer processing
CC12CCC3(C=C1CCC1C2CCC2(C)C(O)CCC12)OCCO3 (centres undefined) | 0.81
C=C(C)Cc1c(C)nc(SCC(=O)C(C)(C)C)nc1OC(=O)N(C)C | 1.9
c1coc(CNCCc2ccc3c(c2)OCO3)c1 | 7.7*
CCCCCC[C@H]1C(=O)O[C@H](C)C(NC(=O)c2cccc(NC=O)c2O)C(=O)O[C@@H](C)[C@@H]1OC(=O)CC(C)C (some centres undefined) | 1.9
Cc1ccccc1-n1c(/C=C/c2ccc([N+](=O)[O-])o2)nc2ccccc2c1=O | 5.5*
CCC(C)n1[nH]c(=O)c2c1NC(=O)CSC2c1ccc(OC(C)C)cc1 (centres undefined) | -0.71
CC1(C)CN=C(Nc2cccc(C(F)(F)F)c2)S1 | -1.1
Cc1nc2ccccc2c(=O)n1-c1cc(F)c(F)cc1F | -0.79
CC(O)(CS(=O)(=O)c1ccc(F)cc1)C(=O)Nc1ccc(C#N)c(C(F)(F)F)c1 (centres undefined) | 0.92
Cc1ccc(-n2c(C)nc3cc(Cl)ccc3c2=O)cc1Cl | -1
CNc1ccc(Br)cc1C(=O)c1ccccc1Cl | -1.3
